Bioassay records as filed in PubChem BioAssay.
An excerpt weighted towards active compounds, which were near 32% of everything screened.
CYP2C19 act – human CYP2C19 activators, primary screen, biochemical, luminescence. Cytochrome P450 2C19 (Homo sapiens), P33261. recombinant CYP2C19, luciferin-H EGE luminescence; active compounds read high; 0 = fully inhibited enzyme, 1 = untreated enzyme. activation factor at 5 µM. 96,000 tested, under 10 active. AID 1025, 2008;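 active means activation factor of at least 2 at 5 µM in the primary screen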;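 further: 0 = wells with 2.5 mM tranylcypromine and 1 = vehicle-only wells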
Target sequence (P33261 whole entry, looked up): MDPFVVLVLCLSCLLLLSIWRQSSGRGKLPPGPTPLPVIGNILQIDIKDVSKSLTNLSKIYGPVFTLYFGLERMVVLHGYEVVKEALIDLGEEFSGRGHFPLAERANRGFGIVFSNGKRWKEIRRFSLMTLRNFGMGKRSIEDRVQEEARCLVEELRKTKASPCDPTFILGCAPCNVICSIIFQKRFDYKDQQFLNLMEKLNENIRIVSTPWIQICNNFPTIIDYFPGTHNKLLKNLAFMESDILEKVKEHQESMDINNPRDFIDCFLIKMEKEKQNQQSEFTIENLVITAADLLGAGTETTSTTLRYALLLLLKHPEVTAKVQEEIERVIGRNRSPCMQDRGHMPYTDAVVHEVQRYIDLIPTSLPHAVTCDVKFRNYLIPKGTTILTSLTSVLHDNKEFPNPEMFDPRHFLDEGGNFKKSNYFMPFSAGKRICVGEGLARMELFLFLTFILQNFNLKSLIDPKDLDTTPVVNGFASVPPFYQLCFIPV
CYP2C19 inhib – blockers of cytochrome P450 2C19 activity – biochemical, luminescence, ADME assay, primary screen; actives 21% (n = 96,000); inhibition, % at 5 µM; CYP2C19 Supersomes, luciferin-H EGE luminescence, 30 min; P33261;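 active means CYP2C19 inhibition above a set limit at 5 µM in the primary screen, cut at about 50% in these data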;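 further: plate controls were negative control wells for no effect and 2.5 mM tranylcypromine positive control for full effect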
CYP2C9 activ – human CYP2C9 activators, primary screen, biochemical, luminescence; recombinant CYP2C9, luciferin-H conversion; active compounds read high; factor 1 = untreated enzyme, 0 = blocked; AID 1024, 2008; activation factor at 5 µM; Cytochrome P450 2C9 (Homo sapiens), P11712; actives 1.4% (n = 96,000);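 active means activation factor of 2 or more for CYP2C9 at a 5 µM dose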;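 further: 0 = sulfaphenazole-blocked wells and 1 = vehicle-only wells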
PostGolgi ctrl – growth inhibition of yeast control strain, primary screen, counter-screen for post-Golgi transport modulator project. efflux-deficient yeast background strain, growth absorbance A615, 16 h. inhibition, % at 10 µM. actives 5% (n = 98,000). AID 738, 2007
CYP2C9 inhib – blockers of cytochrome P450 2C9 activity – biochemical, luminescence, ADME assay, primary screen. P11712. CYP2C9 Supersomes, luciferin-H conversion. inhibition, % at 5 µM. actives 20% (n = 96,000);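 active means blocking of liver enzyme CYP2C9 beyond about 50% at 5 µM, limit read from the data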
PostGolgi yeast – phenotypic screen on post-Golgi transport, primary screen. post-Golgi transport phenotypic cell assay. inhibition, % at 10 µM. actives 0.9% (n = 98,000);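 further: yeast cells grown in 1536-well plates; yeast grown about 18 h at 30C before absorbance read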
Starred values were filed as active, the others as inactive; . = no result shown. Unless noted, no stated cut-off is given here; in the data, active means inhibition above about 30%; inactive means the rest.

SMILES | CYP2C19 act | CYP2C19 inhib | CYP2C9 activ | PostGolgi ctrl | CYP2C9 inhib | PostGolgi yeast
CC1Cc2ccccc2N1C(=O)CSc1nc(-c2ccco2)cc(C(F)(F)F)n1 (centres undefined) | 1 | 2 | 0.9 | -1 | 8 | 18
CCOc1ccc(-c2nc(S(=O)(=O)c3ccccc3)c(NCc3cccnc3)o2)cc1 | 0.6 | 41 | 0.8 | 8 | 24 | 12
Nc1c(-c2ccccc2)cnn1C1CCS(=O)(=O)C1 (centres undefined) | 1 | 4 | 1 | -3 | -1 | 4
CC(SCc1ccccc1)C(=O)NN=C1CCN(C)CC1 (centres undefined) | 0.9 | 11 | 1.1 | 0 | -9 | -3
Clc1ccc(CSc2ncccn2)cc1 | 0.9 | 12 | 1.1 | 7 | -7 | -1
CCOC(=O)c1c(C)sc(Sc2ccc(Cl)cc2[N+](=O)[O-])c1OC | 0.2 | 81* | 0.8 | 22 | 21 | 3
C=CCNC(=S)NNC(=O)c1cccn(Cc2cccc(Cl)c2)c1=O | 0.9 | 9 | 0.9 | 0 | 8 | -2
COc1ccc(C2=C(C=Nc3c(C)n(C)n(-c4ccccc4)c3=O)C(c3ccccc3C)c3ccccc3O2)cc1OC (centres undefined) | 0.9 | 14 | 0.6 | 4 | 40 | -13
Oc1ccc(Br)cc1-c1nc2cnccn2c1NC1CCCCC1 | 0.2 | 77* | 0.1 | 86* | 91* | 29
O=C(/C=C\Nc1ccc2c(c1)OCO2)c1ccccn1 | 0.4 | 57* | 0.7 | -4 | 31 | -3
COc1cc(NC(=O)Cc2cccs2)ccc1-n1cnnn1 | 0.5 | 53* | 1 | 16 | 4 | -1
O=c1cc(CN2CCN(S(=O)(=O)c3ccc4c(c3)OCCO4)CC2)c2ccc(O)cc2o1 | 1.1 | -10 | 0.3 | 19 | 66* | 0
O=C(NN1CCOCC1)c1cc(-c2cccc(Cl)c2)nc2ccccc12 | 0.9 | 13 | 0.9 | 2 | 7 | -7
O=C(c1ccccc1C(=O)N1CCN(c2ccc(F)cc2)CC1)N1CCN(c2ccc(F)cc2)CC1 | 0.5 | 54* | 0.1 | 10 | 88* | -1
CCN(Cc1ccccc1)C(=O)c1cc2c(=O)oc3ccc(C)cc3c2s1 | 0.8 | 17 | 1.4 | 47* | -41 | 5
COC(=O)/C(=C\Nc1cccc(Cl)c1C)c1ncc(C(F)(F)F)cc1Cl | 0.9 | 14 | 0.8 | 3 | 22 | 11
CCC(=O)NS(=O)(=O)c1cccnc1Nc1ccc(Cl)cc1 | 0.8 | 18 | 0 | 4 | 96* | 1
Cc1csc(C2=C(O)CN(c3ccc4c(c3)OCCOCCOCCOCCO4)C2=N)n1 | 1 | 3 | 1 | 10 | 3 | -12
Nc1nnc(SCC(=O)Nc2cc(C(F)(F)F)ccc2N2CCOCC2)s1 | 0.2 | 78* | 0.2 | -1 | 77* | -7
O=C(CSc1nc2ccccc2o1)Nc1cc(C(F)(F)F)ccc1N1CCOCC1 | 0.5 | 46 | 0.6 | 34* | 39 | -7
CCN(C(=O)CCc1nc(-c2ccccc2F)no1)c1cc(OC)ccc1OC | 0.1 | 94* | 0.1 | 15 | 94* | -5
O=C(NCSc1ccnc(SCNC(=O)c2ccc(F)cc2)n1)c1ccc(F)cc1 | 0.9 | 6 | 0.9 | -1 | 8 | -6
COc1cccc(-c2ccc(C#N)c(OC(=O)c3c(Cl)cccc3Cl)n2)c1 | 0.9 | 12 | 0.5 | 13 | 51* | -3
CSc1ccc(NC(=O)N2CCN(c3nc4ccccc4s3)CC2)cc1 | 0.6 | 36 | 0.6 | 6 | 37 | 3
O=C(CSc1ccc(Cl)cc1)Nc1cccc(NC(=O)c2ccco2)c1 | 0.6 | 39 | 0.2 | 3 | 77* | -3
SMILES | CYP2C19 act | CYP2C19 inhib | CYP2C9 activ | PostGolgi ctrl | CYP2C9 inhib | PostGolgi yeast
CCOc1ccc2nc(NC(=O)CS(=O)(=O)c3ccc(C)cc3)sc2c1 | 0.9 | 6 | 0.8 | 23 | 20 | 1
O=C(Nc1ccccn1)NC1CCS(=O)(=O)C1 (centres undefined) | 1.1 | -13 | 1.1 | -6 | -13 | -12
S=C(NCc1cccnc1)Nc1ccc(Cl)c(Cl)c1 | 0.1 | 92* | 0 | 9 | 98* | 0
O=C(c1ccco1)N1N=C(c2cccs2)CC1c1ccc(F)cc1 (centres undefined) | 0.7 | 30 | 0.6 | 35* | 44 | 14
C/C=C(\CS(=O)(=O)c1ccccc1)S(=O)(=O)c1ccccc1 | 0.1 | 87* | 0.7 | 5 | 30 | -1
NC(=O)C1CCN(C2=C(Cl)C(=O)c3ccccc3C2=O)CC1 | 0.8 | 17 | 0.9 | -1 | 12 | 14
O=C(OCc1ccccc1)C1CCCN1C(=O)c1cccs1 (centres undefined) | 0.3 | 72* | 1 | 1 | 2 | -6
COc1ccc2[nH]c(=O)c(C(c3nnnn3C3CCCC3)N(C)C3CCCCC3)cc2c1 (centres undefined) | 1 | 1 | 1.1 | 5 | -7 | 3
CCCNC(=O)CSc1nnc(C)s1 | 0.8 | 17 | 0.8 | -3 | 22 | 24
CC1CCN(CCc2nc3cc(NS(=O)(=O)c4ccc(F)cc4)ccc3n2C)CC1 | 1 | -2 | 1 | -4 | -2 | -10
CCOc1ccc(OCC)c(NC(=O)C2CCCN2S(=O)(=O)c2cccc3cccnc23)c1 (centres undefined) | 0.6 | 41 | 1.6 | 27 | -64 | 6
CCOC(=O)c1c(NC(=O)CSc2nnc3c(n2)[nH]c2ccc(F)cc23)sc(C(C)=O)c1C | 0.4 | 64* | 0.2 | 5 | 76* | -11
CCCOc1c(Cl)cc(C(=O)Nc2ccc3c(c2)OCO3)cc1OCC | 0.9 | 7 | 0.9 | 18 | 10 | 4
O=C(NCc1ccccc1Cl)C1CCN(S(=O)(=O)N2CCC3(CC2)OCCO3)CC1 | 0.9 | 15 | 0.8 | 6 | 16 | 3
CC(=O)c1cccc(NC(=O)CSc2nnc(-c3ccc(S(=O)(=O)N4CCCC4)cc3)o2)c1 | 0.9 | 13 | 0.7 | -9 | 29 | -12
CCN(CC)CCCN1C(=O)C(O)=C(C(=O)c2ccco2)C1c1ccc(OC(C)C)cc1 (centres undefined) | 0.9 | 6 | 0.9 | 43* | 8 | -5
CCn1cc(C(C)(C)C)c(C#N)c1NC(C)=O | 0.9 | 5 | 1.4 | 5 | -38 | -4
Oc1c(C=NCc2ccncc2)sc2ccccc12 | 0.1 | 92* | 0.6 | 7 | 44 | 0
C=CCn1c(Cc2cccs2)nnc1SCC(=O)Nc1ccc(C(=O)OCC)cc1 | 0.9 | 10 | 0.9 | 7 | 14 | -5
O=C(CN(Cc1ccc(F)cc1)C(=O)Cn1nnc2ccccc21)NCC1CCCO1 (centres undefined) | . | . | . | 5 | . | 3
CSc1c(-c2ccccc2)nc2ccc(Cl)cc2c1C(=O)O | 1 | 2 | 0.2 | -3 | 81* | -2
CCCC(=O)c1cc(F)c(N2CCN(S(=O)(=O)c3ccccc3)CC2)cc1C | 0.8 | 21 | 0.8 | 7 | 15 | -8
CC(=O)Nc1ccc(NC(=O)CCCCCN2C(=O)c3ccccc3C2=O)cc1 | 0.6 | 40 | 0.1 | 18 | 92* | -1
Cc1cccc(C)c1OCCn1nc(C(=O)O)c2ccccc2c1=O | 0.7 | 28 | 1 | 8 | 1 | -6
Cc1ccc(CSc2nnc(-c3ccncc3)n2C)cc1 | 0.3 | 73* | 0.8 | 5 | 18 | 3
CCCCNC(=O)c1onc(CSc2ccc(C)c(C)c2)c1C(=O)O | 0.9 | 14 | 0.2 | 4 | 83* | -7
Cc1ccc(C(=O)Nc2cc3c(oc2=O)CCCC3=O)cc1 | 1 | -1 | 0.9 | 11 | 9 | 3
CN(Cc1cc2ccccc2[nH]c1=O)C(=O)C1CCCCC1 | 1 | 5 | 1.2 | 1 | -18 | -3
